The list is not random: actives were taken first. Their share in the collection is about 0.58%.
CatS inh – inhibitors of human cathepsin S. recombinant cathepsin S, AMC dipeptide fluorescence, pooled mixtures. inhibition, %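 (tested at 5 µM per compound within 10-compound mixtures)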. hit rate 0.06% among 62,000. AID 501; in the data active = inhibition above about 32%, passing the limit was not always enough;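 also: 0% = enzyme without compound and 100% = blank without enzyme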
C1s block – blocks human complement C1s protease activity. P09871. purified C1s, fluorogenic AMC substrate, pooled mixtures. mean inhibition % of two 10-compound mixtures (stronger effect = higher value), % at 5 µM (by protocol). hit rate 0.16% among 62,000. AID 538;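 active = inhibition above 20% in each of the two 10-compound mixture wells holding the compound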;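 also: 0% = enzyme wells lacking compound mixture and 100% = no-enzyme blank wells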
CatB mixtures – inhibitors of human cathepsin B in compound mixtures. Purified cathepsin B, AMC dipeptide fluorescence. inhibition, %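 (ten-compound pools at 5 µM per compound and 50 µM total)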. P07858. AID 488. hit rate 0.06% among 62,000; in the data active = inhibition above about 22%, passing the limit was not always enough;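 also: 0% = enzyme without compound and 100% = no enzyme blank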
CatB block – human cathepsin B inhibition; P07858; purified cathepsin B, fluorogenic substrate, fluorescence; inhibition, %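 (tested at 10 µM)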; hit rate 0.1% among 63,000; in the data active = inhibition above about 21%;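 also: 0% = enzyme with no compound and 100% = no enzyme blank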
Cathepsin G inh – inhibitors of human cathepsin G | P08311 | purified enzyme, AMC-tetrapeptide fluorescence, pooled mixtures | inhibition, % at 5 µM (by protocol) | hit rate 0.2% among 62,000;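 active = inhibition above 20% in each of the two mixture wells holding the compound; inactive = inhibition of 20% or less in either well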;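 also: 0% = enzyme control without mixture and 100% = blank lacking enzyme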
Target sequence (P08311 21-244 limits assumed): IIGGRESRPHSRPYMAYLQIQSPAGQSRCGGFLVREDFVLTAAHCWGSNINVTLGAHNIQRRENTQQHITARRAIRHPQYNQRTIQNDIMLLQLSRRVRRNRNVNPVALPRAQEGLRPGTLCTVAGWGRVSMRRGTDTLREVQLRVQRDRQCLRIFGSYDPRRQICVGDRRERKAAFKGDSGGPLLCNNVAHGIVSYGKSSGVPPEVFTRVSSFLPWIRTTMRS
CatL inh – inhibitors of human cathepsin L. inhibition, %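 (tested at 10 µM)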. hit rate 0.17% among 58,000. AID 460. purified cathepsin L, fluorogenic substrate, fluorescence. P07711; in the data active = inhibition above about 45%;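 also: 0% = enzyme with no compound and 100% = no enzyme blank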
Target sequence (P07711 114-288 limits assumed): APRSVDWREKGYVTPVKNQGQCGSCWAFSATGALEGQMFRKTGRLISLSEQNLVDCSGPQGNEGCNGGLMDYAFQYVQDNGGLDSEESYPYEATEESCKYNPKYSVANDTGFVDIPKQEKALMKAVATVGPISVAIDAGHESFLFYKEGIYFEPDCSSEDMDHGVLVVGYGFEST
Target sequence (P07711 292-333 limits assumed): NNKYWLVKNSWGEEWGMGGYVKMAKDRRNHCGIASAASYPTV
The depositor's hits bear a star.

CCN1CCc2c(sc(N)c2C#N)C1 was read as CatS inh -9.9, C1s block -48.1, CatB mixtures -1.0, CatB block -4.6, Cathepsin G inh -6.2 and CatL inh -18.5.
`CN1CCN(c2ccccc2NC(=O)C(Cc2ccccc2)n2cccc2)CC1` (stereo not given) gave CatS inh 8.4, C1s block -2.3, CatB mixtures -1.1, CatB block -1.4 and Cathepsin G inh -1.3.
Screening CCn1cc(NC(=O)Nc2ccccc2C(=O)OC)c(C(N)=O)n1 returned CatS inh -2.2, C1s block 12.3, CatB mixtures 2.5, CatB block 4.5, Cathepsin G inh 10.4 and CatL inh 2.4.
C(=N\c1nccs1)/c1cccnc1 was read as CatS inh 0.9, C1s block 1.7, CatB mixtures -2.0, CatB block 2.5 and Cathepsin G inh 8.6.
For CCOC(=O)N1CCC(N2CC34C=CC(O3)C(C(=O)O)C4C2=O)CC1 (stereo not given) the results were CatS inh -8.1, C1s block 12.7, CatB mixtures 5.7, CatB block 2.6, Cathepsin G inh 9.3 and CatL inh -7.9.
Screening N#Cc1c(N)sc(=S)c2c1CCN(Cc1ccccc1)C2 returned CatS inh 75.1*, C1s block -40.4, CatB mixtures 36.3, CatB block 80.5*, Cathepsin G inh -1.8 and CatL inh 46.9*.
For COc1ccccc1NC(=O)CCC(=O)O the results were C1s block 12.1, CatB mixtures 53.1, CatB block 33.2*, Cathepsin G inh 10.9 and CatL inh 22.3.
For Cc1ccc(NC(=O)Cc2nn(C)c(=O)c3ccccc23)cc1F the results were CatS inh 13.4, C1s block 22.9, CatB mixtures 5.7, CatB block 6.4, Cathepsin G inh 20.6* and CatL inh 18.8.
`Cn1nccc1C(=O)Nn1cnnc1` gave CatS inh -24.9, C1s block -169.9, CatB mixtures -4.7, CatB block -6.6, Cathepsin G inh -23.4 and CatL inh 7.7.
`O=c1[nH]c(CN2CCc3ccccc3C2)nc2ccccc12` gave CatS inh -1.7, C1s block 8.8, CatB mixtures 1.9, CatB block -2.1, Cathepsin G inh 48.1* and CatL inh -0.8.
Cc1nc(=O)c(-c2ccccc2)c(C)n1-c1ccc(O)c(C(=O)O)c1 was read as CatS inh 15.6, C1s block -34.7, CatB mixtures 2.8, CatB block 0.6, Cathepsin G inh 2.0 and CatL inh 12.8.
Screening O=C(CCS(=O)(=O)c1cccc2nonc12)N1CCN(c2ccc(F)cc2)CC1 returned CatS inh -4.2, C1s block -12.5, CatB mixtures 0.5, CatB block 4.3, Cathepsin G inh -0.8 and CatL inh -3.5.
For COc1cccc(NC2=NCC(=O)N2Cc2cccs2)c1 the results were CatS inh -0.7, C1s block 15.4, CatB mixtures 3.9, CatB block -2.0, Cathepsin G inh 12.0 and CatL inh 73.4*.
Cc1cc(C)cc(C(=O)n2cnnc2N)c1 was read as CatS inh 13.7, C1s block 8.6, CatB mixtures -2.2, CatB block -1.5, Cathepsin G inh 65.5* and CatL inh 10.0.
For CCC(C)C(NCc1cccc(C)c1)C(=O)O (stereo not given) the results were CatS inh -0.4, C1s block 6.5, CatB mixtures 0.5, CatB block -0.1, Cathepsin G inh 2.9 and CatL inh -2.5.
COc1cc(OC)cc(C(=O)Nc2ncc3c(n2)CC(C)CC3=O)c1 (stereo not given) was read as CatS inh 11.3, C1s block 22.4*, CatB mixtures 5.2, CatB block 4.4, Cathepsin G inh 17.0 and CatL inh -0.7.
`Cc1cc(C)c2nc(Nc3nc(C)cc(=O)[nH]3)nc(C)c2c1` gave CatS inh 2.4, C1s block 6.8, CatB mixtures 0.4, CatB block -1.9 and Cathepsin G inh 7.1.
Screening COc1ccc(CCNC(=O)Cn2c(-c3nonc3N)nc3ccccc32)cc1OC returned CatS inh -6.6, C1s block 9.4, CatB mixtures 12.4, CatB block 14.1, Cathepsin G inh 10.5 and CatL inh 10.2.
CCn1c(C)nc2cc(C(=O)n3cc(C(=O)c4cc(F)ccc4O)cn3)ccc21 was read as CatS inh -0.1, C1s block 25.3*, CatB mixtures 2.3, CatB block 6.4, Cathepsin G inh 20.3 and CatL inh 24.0.
For CCC(C)[C@@H](NC(=O)OC(C)(C)C)c1nnc(S(=O)(=O)Cc2cccc(C)c2)o1 (stereo not given in full) the results were CatS inh 2.7, C1s block 15.3, CatB mixtures 22.8*, CatB block 33.7*, Cathepsin G inh 10.3 and CatL inh 76.0*.
`COc1ccccc1Nc1nc2ccccc2n1C` gave CatS inh 12.8, C1s block -115.0, CatB mixtures -8.1, CatB block 3.3 and Cathepsin G inh -21.1.
`O=C(Cc1cccs1)N(c1ccccc1)C1C=CS(=O)(=O)C1` (stereo not given) gave CatS inh -14.7, C1s block 15.6, CatB mixtures 3.8, CatB block 1.0, Cathepsin G inh 8.7 and CatL inh 14.2.
Screening CC(=O)Nc1cccc(-c2nc3ccccc3c(=O)o2)c1 returned CatS inh -1.8, C1s block 22.1, CatB mixtures -3.1, CatB block 0.8, Cathepsin G inh 64.5* and CatL inh -10.0.
For CCOc1ccc(CCNC(=O)Cn2c(-c3nonc3N)nc3ccccc32)cc1OCC the results were CatS inh 3.2, C1s block -15.6, CatB mixtures 51.0*, CatB block 64.5*, Cathepsin G inh -5.8 and CatL inh 51.7*.
`Cc1cccc(NC(=O)CCn2nc(C)cc2C)c1` gave CatS inh 1.1, C1s block 2.5, CatB mixtures -4.4, CatB block 1.9, Cathepsin G inh -0.3 and CatL inh 58.8*.
Nc1nncn1C(=O)c1ccccc1Cl was read as CatS inh 11.4, C1s block 5.5, CatB mixtures 1.5, CatB block 3.3, Cathepsin G inh 10.4 and CatL inh 11.0.
O=C(NCc1cccs1)c1cc(-c2cccs2)on1 was read as CatS inh 0.7, C1s block 12.2, CatB mixtures -0.2, CatB block 2.5, Cathepsin G inh 34.0* and CatL inh 6.6.
For COc1ccccc1S(=O)(=O)Cc1ccc(C(=O)NCCN2CCCCCC2)o1 the results were CatS inh -1.6, C1s block -9.9, CatB mixtures 4.6, CatB block 1.9, Cathepsin G inh 3.1 and CatL inh 50.4*.
CCC(=O)Nc1cccc(-c2nc3ccccc3c(=O)o2)c1 was read as CatS inh -0.8, C1s block 37.4*, CatB mixtures 4.0, CatB block 1.0, Cathepsin G inh 59.0* and CatL inh 0.9.
`O=C(NCc1ccco1)C(Cc1ccccc1)N1C(=O)C2C3C=CC(C3)C2C1=O` (stereo not given) gave CatS inh 11.6, C1s block -4.2, CatB mixtures 0.0, CatB block 4.8, Cathepsin G inh 8.3 and CatL inh 54.3*.

Screening results deposited in PubChem BioAssay by PCMD.
